# Measurements as given in PubChem BioAssay (Tox21).
# Values joined by “and” are separate entries in the source; they are usually repeats but may differ in a detail not shown here. Equal values may be shown once. Results filed as inconclusive are left out. Where a call stands in place of a potency, no number is given. More than one record can exist for a structure, and the calls need not agree. Active and inactive are the calls of the source. Calls follow the shape of the dose curve; as a rule, active = well fitted curve in the direction sought with a large enough effect in the repeat runs; inconclusive = weak or mixed curves; inactive = no such curve, though single readings can be large; an effect the other way counts as inactive or inconclusive.
# Assays:
# [1] = target: Nuclear receptor subfamily 1 group I member 2 (Rattus norvegicus) (UniProt Q9R1A7); experiment: Rat pregnane X receptor (rPXR) activation by small molecules, qHTS assay (AID 1346983); settings: rPXR luciferase reporter cells, One-Glo luminescence, 24 h; max activation: stronger effect = higher value; also: nearly all actives have a fitted effect of over 20% in size
# Method in brief: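 Luminescent readout (One-Glo luciferase, 30 min room temperature) followed 24 hr compound treatment at 37 C of rPXR cells plated 2,000 per well and preincubated 5hr; qHTS format with compounds delivered in DMSO.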
# [2] = target: Nuclear receptor subfamily 1 group I member 2 (Homo sapiens) (UniProt O75469); experiment: CYP3A4 induction through human pregnane X receptor (PXR) by small molecules, qHTS assay (AID 1346984); also: nearly all actives have a fitted effect of over 40% in size; also: potency is read from the fitted curve at half-maximal effect
# Method in brief: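 Steps: seed DPX-2 cells, 5 hr at 37C; pin-transfer compounds; 24 hr at 37C; add Luciferin-IPA (3uM final), 3 hr at 37C; add One-Glo, 30 min RT; read luminescence.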
# [3] = target: Nuclear receptor subfamily 1 group I member 2 (Homo sapiens) (UniProt O75469); experiment: Human pregnane X receptor (PXR) activation by small molecules, qHTS assay (AID 1346985); also: nearly all actives have a fitted effect of over 40% in size; also: potency is read from the fitted curve at half-maximal effect
# Method in brief: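 DPX-2 cells (HepG2 co-transfected with a PXR response element and a CYP3A4-promoter luciferase construct) were seeded at 2,000 per well, rested 5 hr at 37C, then exposed to DMSO-dissolved compounds for 24 hr. Activation was read as luciferase luminescence.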
# [4] = target: Cytochrome P450 2D6 (Homo sapiens) (UniProt P10635); experiment: Cytochrome P450 Family 2 Subfamily D Member 6 (CYP2D6) small molecule antagonists: luciferase reporter qHTS assay (AID 1671196); also: potency is read from the fitted curve at half-maximal effect; nearly all actives have a fitted effect of over 50% in size
# Method in brief: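 P450-Glo format: CYP2D6 converts a proluciferin substrate to luciferin in an NADPH-driven reaction lasting 1 h at room temperature. Light output, proportional to CYP2D6 activity, reflects interference by test chemicals.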
# [5] = target: Cytochrome P450 2C19 (Homo sapiens) (UniProt P33261); experiment: Cytochrome P450 Family 2 Subfamily C Member 19 (CYP2C19) small molecule antagonists: luciferase reporter qHTS assay (AID 1671197); also: potency is read from the fitted curve at half-maximal effect; nearly all actives have a fitted effect of over 65% in size
# Method in brief: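 Light output is proportional to CYP2C19 activity: proluciferin substrate is converted to luciferin, then detected by a luciferin detection reagent that also stops the 1 h, 37C NADPH-driven reaction. Ketoconazole serves as positive control.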
# [6] = target: Voltage-gated inwardly rectifying potassium channel KCNH2 (Homo sapiens) (UniProt Q12809); experiment: Human Ether-a-go-go-Related Gene (hERG) channel small molecule antagonists: fluorescence cell-based qHTS assay (AID 1671200); also: potency is read from the fitted curve at half-maximal effect; nearly all actives have a fitted effect of over 50% in size
# Method in brief: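 Thallium flux as potassium surrogate: FluxOR II dye loaded 1 h at room temperature into hERG-expressing U2OS cells, then stimulus buffer added after 10 min. Kinetic 480 nm excitation/540 nm emission read, 2 min.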
# Nuclear receptor subfamily 1 group I member 2 (Rattus norvegicus), sequence (Q9R1A7 whole entry, looked up): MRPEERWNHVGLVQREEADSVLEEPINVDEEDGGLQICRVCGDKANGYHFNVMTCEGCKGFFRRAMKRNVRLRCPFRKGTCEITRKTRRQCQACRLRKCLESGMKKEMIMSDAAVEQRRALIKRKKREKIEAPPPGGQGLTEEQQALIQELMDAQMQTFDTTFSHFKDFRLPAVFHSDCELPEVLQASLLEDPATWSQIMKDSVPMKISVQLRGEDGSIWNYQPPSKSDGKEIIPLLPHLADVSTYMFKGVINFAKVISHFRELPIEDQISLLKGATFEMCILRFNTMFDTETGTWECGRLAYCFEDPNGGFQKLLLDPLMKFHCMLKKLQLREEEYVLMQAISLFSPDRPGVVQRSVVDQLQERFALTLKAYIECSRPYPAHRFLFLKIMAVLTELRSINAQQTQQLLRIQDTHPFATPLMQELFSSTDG
# Voltage-gated inwardly rectifying potassium channel KCNH2 (Homo sapiens), sequence (Q12809 whole entry, looked up): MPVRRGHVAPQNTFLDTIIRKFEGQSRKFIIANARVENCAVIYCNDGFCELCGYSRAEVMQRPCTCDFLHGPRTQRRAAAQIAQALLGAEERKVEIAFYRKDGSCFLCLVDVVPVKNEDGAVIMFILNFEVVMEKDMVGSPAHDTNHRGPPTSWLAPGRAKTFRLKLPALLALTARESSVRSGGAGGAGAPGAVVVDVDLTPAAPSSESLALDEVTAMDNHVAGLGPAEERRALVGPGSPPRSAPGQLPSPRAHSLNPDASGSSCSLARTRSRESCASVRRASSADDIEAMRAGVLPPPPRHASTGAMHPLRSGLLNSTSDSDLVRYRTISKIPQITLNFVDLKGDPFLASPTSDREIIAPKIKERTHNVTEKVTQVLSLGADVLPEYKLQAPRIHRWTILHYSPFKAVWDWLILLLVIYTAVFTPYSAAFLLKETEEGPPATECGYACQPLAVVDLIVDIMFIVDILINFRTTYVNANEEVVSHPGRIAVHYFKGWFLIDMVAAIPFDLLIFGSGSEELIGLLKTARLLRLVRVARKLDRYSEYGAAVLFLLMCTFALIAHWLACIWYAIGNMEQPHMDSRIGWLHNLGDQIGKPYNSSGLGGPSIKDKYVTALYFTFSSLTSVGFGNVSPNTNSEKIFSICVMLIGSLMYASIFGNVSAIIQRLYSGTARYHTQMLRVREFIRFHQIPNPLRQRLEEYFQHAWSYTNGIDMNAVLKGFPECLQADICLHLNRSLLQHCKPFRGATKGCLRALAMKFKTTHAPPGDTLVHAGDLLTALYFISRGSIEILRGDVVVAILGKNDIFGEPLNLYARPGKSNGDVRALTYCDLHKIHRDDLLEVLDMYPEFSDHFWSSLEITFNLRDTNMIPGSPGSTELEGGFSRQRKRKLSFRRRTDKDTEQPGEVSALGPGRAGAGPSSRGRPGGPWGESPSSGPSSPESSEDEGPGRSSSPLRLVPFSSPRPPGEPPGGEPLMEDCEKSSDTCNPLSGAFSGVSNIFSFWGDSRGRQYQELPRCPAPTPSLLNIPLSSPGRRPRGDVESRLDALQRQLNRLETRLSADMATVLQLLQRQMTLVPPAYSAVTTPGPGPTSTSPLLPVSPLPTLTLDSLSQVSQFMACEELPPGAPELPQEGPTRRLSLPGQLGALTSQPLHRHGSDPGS
# Cytochrome P450 2D6 (Homo sapiens), sequence (P10635 whole entry, looked up): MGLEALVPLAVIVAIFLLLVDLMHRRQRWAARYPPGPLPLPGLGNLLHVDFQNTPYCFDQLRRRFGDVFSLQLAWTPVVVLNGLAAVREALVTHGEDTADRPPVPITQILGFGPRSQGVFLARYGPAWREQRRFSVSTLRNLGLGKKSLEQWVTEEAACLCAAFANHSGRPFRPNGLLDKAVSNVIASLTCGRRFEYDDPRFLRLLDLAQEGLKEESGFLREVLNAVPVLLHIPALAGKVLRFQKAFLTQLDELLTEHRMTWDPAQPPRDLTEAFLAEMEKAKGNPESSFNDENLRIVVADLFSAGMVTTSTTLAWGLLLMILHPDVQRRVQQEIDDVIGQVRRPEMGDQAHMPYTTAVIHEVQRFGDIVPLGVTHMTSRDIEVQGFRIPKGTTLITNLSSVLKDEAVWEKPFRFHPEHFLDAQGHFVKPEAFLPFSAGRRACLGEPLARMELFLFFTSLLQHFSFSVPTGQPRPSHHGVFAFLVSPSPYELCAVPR
# Cytochrome P450 2C19 (Homo sapiens), sequence (P33261 whole entry, looked up): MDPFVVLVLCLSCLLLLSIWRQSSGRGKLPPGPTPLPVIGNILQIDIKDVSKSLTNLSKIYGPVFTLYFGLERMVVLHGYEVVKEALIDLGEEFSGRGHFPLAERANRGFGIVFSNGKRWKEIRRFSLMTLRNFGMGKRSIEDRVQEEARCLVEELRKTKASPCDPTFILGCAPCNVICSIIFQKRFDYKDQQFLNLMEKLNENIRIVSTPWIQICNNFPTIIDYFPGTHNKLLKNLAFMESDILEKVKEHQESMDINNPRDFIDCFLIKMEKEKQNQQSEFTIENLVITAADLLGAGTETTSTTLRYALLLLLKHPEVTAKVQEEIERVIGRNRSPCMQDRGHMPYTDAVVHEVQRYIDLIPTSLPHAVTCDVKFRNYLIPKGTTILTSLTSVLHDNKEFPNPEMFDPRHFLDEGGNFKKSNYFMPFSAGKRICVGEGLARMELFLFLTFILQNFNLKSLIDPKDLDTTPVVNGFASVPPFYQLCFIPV
structure (smiles),measurement,setting,value
COc1cc2c(cc1O)CCN[C@]21CS[C@@H]2c3c(OC(C)=O)c(C)c4c(c3[C@H](COC1=O)N1[C@@H]2[C@H]2c3c(cc(C)c(OC)c3O)C[C@@H]([C@@H]1O)N2C)OCO4,max activation,[1],-17.5% (inactive)
same,Potency,[2],inactive
same,Potency,[3],inactive
NC(=S)NS(=O)(=O)c1ccc(N)cc1,max activation,[1],-1.97% (inactive)
same,Potency,[2],inactive
same,Potency,[3],inactive
CC(=O)Oc1cc(C(F)(F)F)ccc1C(=O)O,max activation,[1],2.94% (inactive)
same,Potency,[2],inactive
same,Potency,[3],inactive
O=C1CCC(c2ccccc2)(C2CCN(Cc3ccccc3)CC2)C(=O)N1 (stereo not given),max activation,[1],4.99% (inactive)
same,Potency,[2],14.1 µM (active)
same,Potency,[3],5.62 µM (active)
C=N[C@@H](C(=O)N[C@@H]1C(=O)N2[C@@H]1SC(C)(C)[C@@H]2C(=O)O)c1ccccc1,max activation,[1],-2.74% (inactive)
same,Potency,[2],inactive
same,Potency,[3],inactive
CC[C@@]1([C@@H]2O[C@@H]([C@H]3O[C@@](O)(CO)[C@H](C)C[C@@H]3C)C[C@@H]2C)CC[C@H]([C@]2(C)CC[C@]3(C[C@H](O)[C@@H](C)[C@@H]([C@@H](C)[C@@H](OC)[C@H](C)C(=O)O)O3)O2)O1 (stereo in doubt),max activation,[1],-15.4% (inactive)
same,Potency,[2],inactive
same,Potency,[3],inactive
CC[C@H]1OC(=O)[C@H](C)C(=O)[C@H](C)[C@@H](O[C@@H]2O[C@H](C)C[C@H](N(C)C)[C@H]2O)[C@](C)(OC)C[C@@H](C)C(=O)[C@H](C)[C@H]2N(CCCCn3cnc(-c4cccnc4)c3)C(=O)O[C@]12C,max activation,[1],2.76% (inactive)
same,Potency,[2],inactive and 501 nM (active)
same,Potency,[3],inactive and 794 nM (active)
NC(N)=NCC1COC2(CCCCC2)O1 (stereo not given),max activation,[1],-2.55% (inactive)
same,Potency,[2],inactive
same,Potency,[3],inactive
CC(C)(O/N=C(\C(=O)N[C@@H]1C(=O)N2C(C(=O)[O-])=C(C[n+]3ccccc3)CS[C@H]12)c1csc(N)n1)C(=O)O,max activation,[1],0.831% (inactive)
same,Potency,[2],inactive
same,Potency,[3],inactive
COC(=O)C[C@](O)(CCCC(C)(C)O)C(=O)O[C@@H]1C(OC)=CC23CCCN2CCc2cc4c(cc2[C@H]13)OCO4 (stereo not given in full),max activation,[1],-15.5% (inactive)
same,Potency,[2],inactive
same,Potency,[3],inactive
O=P(O)(O)OP(=O)(O)OP(=O)(O)O,max activation,[1],-6.54% (inactive)
same,Potency,[2],inactive
same,Potency,[3],inactive
Nc1cc(Cl)c(NC2=NCCN2)c(Cl)c1,max activation,[1],-1.9% (inactive)
same,Potency,[2],inactive
same,Potency,[3],inactive
CCCCCCOC(=O)c1cccnc1,max activation,[1],-0.199% (inactive)
same,Potency,[2],inactive
same,Potency,[3],inactive
CCc1cn([C@H]2C[C@H](O)[C@@H](CO)O2)c(=O)[nH]c1=O,max activation,[1],1.52% (inactive)
same,Potency,[2],inactive
same,Potency,[3],inactive
O=P(O)(O)C(O)(Cn1ccnc1)P(=O)(O)O,max activation,[1],-1.82% (inactive)
same,Potency,[2],inactive
same,Potency,[3],inactive
CC[N+](CC)(CC)CCC(O)(c1ccccc1)C1CCCCC1 (stereo not given),max activation,[1],-2.27% (inactive)
same,Potency,[2],inactive
same,Potency,[3],inactive
C[C@@H]1O[C@@H]1P(=O)(O)O,max activation,[1],-1.9% (inactive)
same,Potency,[2],inactive
same,Potency,[3],inactive
COc1ccc([C@@H]2CC(=O)c3c(O)cc(O[C@@H]4O[C@H](CO[C@@H]5O[C@@H](C)[C@H](O)[C@@H](O)[C@H]5O)[C@@H](O)[C@H](O)[C@H]4O)cc3O2)cc1O,max activation,[1],-3.19% (inactive)
same,Potency,[2],inactive
same,Potency,[3],inactive
CCCOC(=O)c1ccccc1O,max activation,[1],-4.53% (inactive)
same,Potency,[2],inactive
same,Potency,[3],inactive
CN(C)CCOc1ccc(/C(=C(/CCCl)c2ccccc2)c2ccccc2)cc1,Potency,[4],52.8 µM (active)
same,Potency,[5],52.8 µM (active)
CN1CCN(CCCN2c3ccccc3Sc3ccc(C(F)(F)F)cc32)CC1,Potency,[6],2.68 µM (active)
